# Experimental data taken from paper PMC5540273 (PLoS ONE, 2017).
# pKd: −log10 of the molar value.
# Experiments:
# DMPK2 = test system: T1, DMPK2
# T1 construct: gene CDC42BPG
# 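Further: kd values determined as follow-up on hits from a single-replicate KINOMEscan panel screen.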
smiles,measurement,setting,value
COc1cccc(C2=C(Nc3cc(Cl)c(O)c(Cl)c3)C(=O)NC2=O)c1 [SB-390767],pKd,CSNK1G1,< 5.00
same,pKd,DDR1,< 5.00
Cc1ccc(-c2nc(Nc3ccncc3)c3ccccc3n2)s1 [GSK189015],pKd,EPHA5,< 5.00
Fc1ccc(-c2nn3cccc(F)c3c2-c2ccncc2)cc1 [GW475620],pKd,CSNK1D,7.11
same,pKd,CSNK1E,6.66
same,pKd,DMPK2,6.00
